Among all 52,000 compounds or so, about 4,300 (8.3%) were called active. This excerpt belongs to a sample that is enriched for actives. A number with no mark means an inactive call. Rule as the data show it: active = survival mostly below about 52% (no sharp cut-off); inactive = mostly above about 56%.
tested on: DeltatarO mutant; assay: S. aureus survival, RN4220 and DeltatarO strains – OD600, teichoic acid synthesis inhibitors, primary screen (AID 463173); details: S. aureus RN4220 wild type/DeltatarO growth, OD600, 18 h, stronger effect = lower value, screened at 18.75 µg/mL (by protocol)

Compared with `O=C(Nc1ccc(Cl)cc1Cl)c1cc(S(=O)(=O)N2CCN(c3ccccc3F)CC2)ccc1F`, `COc1ccccc1N1CCN(S(=O)(=O)c2ccc(-c3ccno3)cc2OC)CC1` is lower in survival: 102% for the first, 86% for the second.

Going from `CCN(C(=O)C1CCCN(c2ncnc3c2nc2n3CCCCC2)C1)c1cccc(C)c1` (stereo not drawn) to `Cc1cccc(-n2cnc3cc(C(=O)NC4CCCCCC4)ccc32)c1`, the survival rises from 75% to 106%.

Compared with `CC(C)Cc1nn2c(=O)cc(COC(=O)c3cccc(NS(C)(=O)=O)c3)nc2s1`, `CC(=O)Nc1ccc(OCc2cc(=O)n3ccccc3n2)cc1` is lower in survival: 82% for the first, 76% for the second.

Going from `Cc1ccc(C(=O)CCCn2nnc(-c3ccncc3)n2)cc1C` to `CCCNC(=O)c1ccc2c(c1)ncn2-c1ccc(C)cc1C`, the survival falls from 100% to 75%.

Compared with `O=C(CSC1=NC2CCCCC2N1)N1CCOCC1` (stereo not drawn), `CC1CCCCC1NC(=O)CN1CCC(NC(=O)c2cccc(F)c2)CC1` (stereo not drawn) is higher in survival: 83% for the first, 85% for the second.

Compared with `Cc1ccc(NC(=O)CSc2nc3ccccc3nc2Cc2ccccc2)c(Cl)c1`, `Cc1cc(NC(=O)Cc2ccccc2)cc(-c2nc3ccccc3o2)c1O` is lower in survival: 99% for the first, 79% for the second.

Compared with `CCCCCCOc1ccc(-c2nc3ccc(Br)cc3c(=O)o2)cc1`, `Cc1ccc(OCC(=O)Nc2ccc(-c3nc4ccc(C)cc4o3)cc2)cc1` is lower in survival: 83% for the first, 66% for the second.

`CCCC(CCC)C(=O)Nc1nnc2n1CCS2` and `CCC1(CC)Cc2ccccc2-c2nc(NCCCO)[nH]c(=O)c21` are the same in survival: 82% for the first, 82% for the second.

First: O=C(NCc1ccccc1)C1CCN(C(=O)NCc2ccccc2)CC1
Second: CC1CCN(c2nc3ccc(C(=O)NCc4ccccc4)cc3s2)CC1
The survival of the first is higher: 90% for the first, 77% for the second.

Compared with `COc1cc(-c2ccno2)ccc1S(=O)(=O)N1CCN(c2ccc(F)cc2)CC1`, `COc1cc(-c2ccno2)ccc1S(=O)(=O)N1CCN(c2ccccc2)CC1` is higher in survival: 67% for the first, 72% for the second.

Going from `COc1cccc(N2CCN(S(=O)(=O)c3ccc(-c4ccno4)cc3OC)CC2)c1` to `COc1cccc(NC(=O)CN2CCCN(S(=O)(=O)c3ccc(Br)cc3)CC2)c1`, the survival falls from 64% to 58%.

Compared with `N#CC1=C2SCN(C3CCCCC3)CN2C(=O)CC1c1ccc(Cl)cc1` (stereo not drawn), `CC1Cc2cc(C(=O)NC3CCCCC3)ccc2O1` (stereo not drawn) is lower in survival: 91% for the first, 71% for the second.

First: CCOc1cc(CNC(=O)c2cc(-c3ccccc3)n[nH]2)cc(OCC)c1OCC
Second: Cc1cc(C)cc(-n2cnc3cc(C(=O)NCCc4ccccc4)ccc32)c1
The survival of the first is higher: 98% for the first, 78% for the second.

`Cc1ccc(-c2cc(NC(=O)COc3c(C)cc(C)cc3C)on2)cc1` and `Cc1cc(C)c2oc(-c3ccc(NC(=O)COc4ccccc4C)cc3)nc2c1` are the same in survival: 67% for the first, 67% for the second.

Compared with `Cc1ccc(N2C(=O)CS(=O)(=O)C23C(=O)N(Cc2ccccc2F)c2ccccc23)cc1Cl` (stereo not drawn), `Cc1cccc(-n2cnc3cc(C(=O)NCc4ccccc4Cl)ccc32)c1` is higher in survival: 60% for the first, 72% for the second.

Compared with `Cc1ccc(CSC2=Nc3ccccc3C3=NC(CCC(=O)N4CCN(c5ccccc5)CC4)C(=O)N23)cc1` (stereo not drawn), `O=C(CCC1N=C2c3ccccc3N=C(SCc3ccc(Cl)cc3)N2C1=O)N1CCN(c2ccccc2)CC1` (stereo not drawn) is higher in survival: 85% for the first, 91% for the second.

Going from `O=C(CCC1N=C2c3ccccc3N=C(SCc3ccc(F)cc3)N2C1=O)N1CCN(c2ccccc2)CC1` (stereo not drawn) to `O=C(CCC1N=C2c3ccccc3N=C(SCc3cccc(Cl)c3)N2C1=O)NCCc1ccccc1` (stereo not drawn), the survival rises from 57% to 63%.

First: COc1ccccc1N1CCN(C(=O)c2cc3c(=O)n(Cc4cccs4)ccc3nc2C)CC1
Second: Cc1nc2ccc(C(=O)N3CCN(Cc4ccccc4)CC3)cc2[nH]1
The survival of the first is lower: 74% for the first, 104% for the second.

`Cc1oc2ncn(CC(C)C)c(=O)c2c1C(=O)NCCCN(Cc1ccccc1)C(C)C` and `CCN(CC)c1ccc(NC(=O)C(Cc2ccccc2)NS(=O)(=O)c2ccc(Br)s2)c(C)c1` (stereo not drawn) are the same in survival: 117% for the first, 117% for the second.

Compared with `COc1ccc2c(C)c(CCC(=O)NCCc3ccccc3OC)c(=O)oc2c1`, `COc1ccc(Br)cc1CNC(=O)CCSCc1ccc(C)cc1` is higher in survival: 77% for the first, 81% for the second.

First: Cc1ccccc1-c1nc2cc(NC(=O)Cc3ccc(Cl)cc3)ccc2o1
Second: Cc1ccc2oc(-c3cccc(NC(=O)Cc4ccc(Cl)cc4)c3)nc2c1
The survival of the first is lower: 66% for the first, 72% for the second.

Compared with `O=C(Nc1ccc(Cl)c(-c2nc3ccccc3o2)c1)c1cccc2c(Cl)cccc12`, `Cc1ccc2oc(-c3cc(NC(=O)c4oc5ccccc5c4C)ccc3Cl)nc2c1` is lower in survival: 84% for the first, 62% for the second.

Going from `O=C(Nc1ccc(O)c(-c2nc3ccccc3o2)c1)c1ccco1` to `Cc1cc(NC(=O)c2ccco2)cc(-c2nc3cc(Cl)ccc3o2)c1O`, the survival rises from 71% to 79%.

First: O=C(/C=C/c1ccco1)Nc1ccc(Cl)c(-c2nc3cc(Cl)ccc3o2)c1
Second: Cc1ccc2nc(-c3cc(NC(=O)/C=C/c4ccccc4)ccc3Cl)oc2c1
The survival of the first is lower: 65% for the first, 68% for the second.

Compared with `Cc1ccc(-c2nc3sc(CCNC(=O)c4ccc(Br)o4)c(C)n3n2)cc1`, `CCCNC(=O)c1ccc2c(c1)nc(C)n2-c1cccc(C)c1` is lower in survival: 84% for the first, 83% for the second.

Going from `CCOC(=O)C1CCN(C(=O)CN(c2cc(Cl)ccc2OC)S(C)(=O)=O)CC1` to `COc1ccc2nc(SCC(=O)NC3CCCCC3C)c(C#N)cc2c1` (stereo not drawn), the survival falls from 95% to 89%.

Compared with `CC1CCCN(CCCNC(=O)Cn2ncc3c([nH]c4ccccc43)c2=O)C1` (stereo not drawn), `Cc1nn(CCCC(=O)Nc2ccccc2C(F)(F)F)c(=O)c2c1sc1ccccc12` is lower in survival: 94% for the first, 74% for the second.

Compared with `O=C(Nc1cc(F)ccc1F)C1COc2ccccc2C1` (stereo not drawn), `CC(C)(C)C(=O)N1c2ccccc2CCc2ccccc21` is higher in survival: 69% for the first, 84% for the second.

First: Cc1cc2nc(-c3cccc(NC(=O)COc4ccc(Cl)c(C)c4)c3)oc2cc1C
Second: CCOc1ccc(C(=O)Nc2ccc(Cl)c(-c3nc4cc(C)cc(C)c4o3)c2)cc1
The survival of the first is lower: 64% for the first, 66% for the second.

First: CCc1ccc(OCC(=O)Nc2ccc(Cl)c(-c3nc4ncccc4o3)c2)cc1
Second: Cc1cc(NC(=O)COc2ccccc2)cc(-c2nc3ccccc3o2)c1O
The survival of the first is lower: 47% for the first, 94% for the second.

Going from `CCCCOc1ccc(C(=O)Nc2cccc(-c3nc4ccccc4o3)c2C)cc1` to `Cc1cc(C)c2oc(-c3cccc(NC(=O)c4cccc(F)c4)c3C)nc2c1`, the survival falls from 76% to 72%.

Compared with `Cc1ccc2oc(-c3cc(NC(=O)CC(C)C)ccc3Cl)nc2c1`, `CCc1ccc2oc(-c3ccc(C)c(NC(=O)c4ccc(C#N)cc4F)c3)nc2c1` is lower in survival: 87% for the first, 74% for the second.

Going from `CN(c1ccc(C(=O)NCc2cccnc2)cc1)S(C)(=O)=O` to `Nc1ncc(S(=O)(=O)NCc2ccccc2)cn1`, the survival falls from 73% to 70%.

Going from `Cc1cccc(C(=O)n2nc(-c3ccco3)nc2NCc2ccccc2)c1` to `Cc1cccc(C(c2sc3nc(-c4ccco4)nn3c2O)N2CCN(Cc3ccccc3)CC2)c1` (stereo not drawn), the survival rises from 63% to 94%.

Compared with `C=CCN1C(=O)C2C(C(=O)NC3CCCCC3C)C3(C)C=CC2(O3)C1C(=O)NC(C)(C)C` (stereo not drawn), `COc1cc(C(=O)Nc2ccc(NC(=O)c3ccc(C(C)(C)C)cc3)cc2)cc(OC)c1OC` is higher in survival: 65% for the first, 132% for the second.

Compared with `COc1ccc(Nc2oc(-c3ccc(COc4cccc(C)c4)o3)nc2C#N)cc1`, `N#Cc1ccc2c(c1)nc1c3cccc4cccc(c(=O)n21)c43` is lower in survival: 109% for the first, 72% for the second.

Compared with `Cc1ccc(-n2c(=O)c3ccccc3n(CC(=O)Nc3cccc(C(F)(F)F)c3)c2=O)cc1`, `Cc1nc2cc(C(=O)NCCC3=CCCCC3)ccc2n1-c1ccc(Br)cc1` is lower in survival: 63% for the first, 60% for the second.

Going from `Cc1nc(Oc2ccccc2C)c2oc3ccccc3c2n1` to `CC(=O)c1ccc(Oc2nc(C)nc3c2oc2ccccc23)cc1`, the survival falls from 101% to 92%.

Compared with `CC(=O)Nc1ccc(Nc2nc3ccc(Cl)cc3n3cnnc23)cc1`, `Cc1cccc(-n2c(C)nc3cc(C(=O)NCCC4=CCCCC4)ccc32)c1` is lower in survival: 99% for the first, 71% for the second.

Compared with `COc1ccc(C(=O)Nc2nccs2)cc1OC`, `COCCCNC(=O)c1ccc2c(c1)nc(C)n2-c1cccc(C)c1` is lower in survival: 79% for the first, 69% for the second.

For `COc1cc(-c2ccno2)ccc1S(=O)(=O)N1CCN(c2cccc(Cl)c2)CC1`, the survival was -1% (active).
`COc1ccc(N2CCN(S(=O)(=O)c3ccc(-c4ccno4)cc3OC)CC2)cc1` was tested, and the survival was 6% (active).
For `O=C(CCC1N=C2c3ccccc3N=C(SCc3cccc(Cl)c3)N2C1=O)N1CCN(c2ccccc2)CC1` (stereo not drawn), the survival was 47% (active).
`O=C(CCC1N=C2c3ccccc3N=C(SCc3ccccc3Cl)N2C1=O)N1CCN(c2ccccc2)CC1` (stereo not drawn) was tested, and the survival was 49% (active).
With `COc1c(C)cccc1C(=O)Nc1ccc(Cl)c(-c2nc3cc(C)ccc3o2)c1` the survival was 6% (active).
`Cc1ccc2oc(-c3cc(NC(=O)c4ccco4)ccc3Cl)nc2c1` was tested, and the survival was 0% (active).
`Cc1cc(C)c2oc(-c3cc(NC(=O)Cc4ccccc4)ccc3Cl)nc2c1` was tested, and the survival was 31% (active).
In the case of `Cc1ccc2oc(-c3cc(NC(=O)/C=C/c4ccco4)ccc3Cl)nc2c1`, the survival was 40% (active).
With `CCc1ccc(OCC(=O)Nc2ccc(Cl)c(-c3nc4cc(C)cc(C)c4o3)c2)cc1` the survival was 35% (active).
In the case of `Cc1ccc(OCC(=O)Nc2cccc(-c3nc4ccccc4o3)c2C)cc1C`, the survival was 55% (active).
With `Cc1ccc2oc(-c3cc(NC(=O)Cc4ccccc4)ccc3Cl)nc2c1` the survival was 52% (active).
`Cc1ccc2nc(-c3cc(NC(=O)COc4ccc(C)c(C)c4)ccc3Cl)oc2c1` was tested, and the survival was 30% (active).
With `Cc1cc(C)c2oc(-c3cccc(NC(=O)COc4ccccc4Cl)c3C)nc2c1` the survival was 42% (active).
`COc1cccc(Oc2nc(C)nc3c2oc2ccccc23)c1` was tested, and the survival was 25% (active).
`Cc1ccc(-n2cnc3cc(C(=O)NCc4ccccc4Cl)ccc32)c(C)c1` was tested, and the survival was 37% (active).
In the case of `CCOc1ccc(-n2c(C)nc3cc(C(=O)NCCC4=CCCCC4)ccc32)cc1`, the survival was -4% (active).
For `CCCCCNC(=O)c1ccc2c(c1)nc(C)n2-c1cccc(C)c1`, the survival was 0% (active).
`CCCCCNC(=O)c1ccc2c(c1)ncn2-c1cccc(C)c1` was tested, and the survival was 0% (active).

From PubChem BioAssay AID463173 (ICCB-Longwood Screening Facility, Harvard Medical School, 2010)
